From PubChem
In the library only some 2.9% were active in any assay of this set; here they are far more common.
Rango dissoc inh = inhibition of RanGTP-driven Rango-importin beta dissociation | Biochemical FRET Rango-importin beta, RanGTP-induced dissociation | AID 540253 | actives 0.071% (n = 340,000) | O95149+P62826 | Potency, µM (titrated, usually from 46.1 µM), for inactives: top-dose activity change, negative = inhibition; further: potency means the concentration at half of the fitted maximal effect; % of control where 0% means no effect; nearly all actives have a fitted effect of over 45% in size
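Rango/importin beta premix (0.1/0.25 uM final), PBS + 1 mM DTT + 0.02% Tween-20 + 0.1% BSA; cpd 5 min RT; FRET pre-read; + RanGTP-RCC1 (0.6 uM Ran, 2 mM GTP, 0.2 uM RCC1); 45 min RT; FRET post-read, ex 430, em 486/530 nm.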
Rango-impB inh = Rango-importin beta binding inhibition. Potency, µM (top dose mostly 92.2 µM), for the others: top-dose inhibition of complex formation. actives 0.031% (n = 340,000). AID 540263. Rango CFP/YFP FRET sensor + importin beta, 45 min. Q14974;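 further: potency means the concentration at half of the fitted maximal effect; 0% = DMSO wells and 100% = buffer wells lacking importin beta; nearly all actives have a fitted effect of over 15% in size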
Target sequence (Q14974 whole entry, looked up): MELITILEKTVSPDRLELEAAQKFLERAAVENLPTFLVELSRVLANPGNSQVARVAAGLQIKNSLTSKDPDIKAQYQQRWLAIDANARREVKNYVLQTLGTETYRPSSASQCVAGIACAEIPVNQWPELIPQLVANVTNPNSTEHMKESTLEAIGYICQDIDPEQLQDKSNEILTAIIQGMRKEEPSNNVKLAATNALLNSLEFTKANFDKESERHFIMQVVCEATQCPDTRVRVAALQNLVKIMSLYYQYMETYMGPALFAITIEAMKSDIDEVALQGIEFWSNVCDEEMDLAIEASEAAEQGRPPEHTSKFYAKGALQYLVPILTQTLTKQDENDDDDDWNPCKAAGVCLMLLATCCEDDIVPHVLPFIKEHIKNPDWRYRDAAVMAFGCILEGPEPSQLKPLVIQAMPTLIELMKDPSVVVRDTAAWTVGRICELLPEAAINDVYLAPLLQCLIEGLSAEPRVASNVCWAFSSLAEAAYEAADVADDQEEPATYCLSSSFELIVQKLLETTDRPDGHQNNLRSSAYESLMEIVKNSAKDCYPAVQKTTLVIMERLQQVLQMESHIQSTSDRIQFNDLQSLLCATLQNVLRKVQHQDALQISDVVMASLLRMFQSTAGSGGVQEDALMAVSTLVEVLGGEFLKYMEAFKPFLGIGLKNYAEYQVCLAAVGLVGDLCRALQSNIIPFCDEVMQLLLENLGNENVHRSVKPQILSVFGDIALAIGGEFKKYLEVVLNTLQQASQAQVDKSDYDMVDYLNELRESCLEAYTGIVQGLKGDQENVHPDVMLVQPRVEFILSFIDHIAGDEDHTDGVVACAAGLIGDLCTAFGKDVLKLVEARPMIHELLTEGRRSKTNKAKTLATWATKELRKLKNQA
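FRET biosensor Rango (snurportin 1 IBB between N-terminal EYFP and C-terminal Cerulean), 50 nM in PBS/1 mM DTT/0.02% Tween-20/0.1% BSA, preincubated 5 min RT with compound; 0.125 microM importin beta added, 45 min RT, CFP/YFP FRET ratio read.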
DRD3 antagonist = antagonists of human D3 dopamine receptor; P35462; D3R cells, DiscoveRx beta-arrestin luminescence, antagonist mode; active compounds read low; max response, negative = inhibition, %; actives 2.5% (n = 360,000); AID 652054; in the data active means max response below about -50%; inconclusive means no clear call, values can overlap the other calls; further: on the % scale 0 is the no-effect control and ±100 the full control effect
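Cells plated overnight at 1500 cells/well, then exposed to library compounds with dopamine controls for 90 minutes at 37 degrees C. DiscoveRx reagent added for 30–60 minutes at room temperature; luminescence read, quantitative HTS format.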
DRD3 agonist = activates the human D3 dopamine receptor | D3R DiscoveRx beta-arrestin cells, luminescence, 90 min | max activation, % | actives 0.58% (n = 410,000) | AID 652048; in the data active means max activation above about 30%; further: 0% is about no effect
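Cells at 1500/well, incubated overnight, then treated with pinned compounds (dopamine as control) for 90 min at 37 degrees C. DiscoveRx reagent added for 30 - 60 minutes at room temperature; luminescence read.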
Mm-Cpn inhibitor = inhibitors of Methanococcus maripaludis chaperonin TRiC (MmCpn); purified Mm-Cpn ATPase, ADP Transcreener TR-FRET; Potency, µM (top dose mostly 76.9 µM), for the others: at the highest dose activity, negative = inhibition, usual class: inhibitors; actives 0.031% (n = 330,000); AID 504842; active means well fitted inhibition curve with a large enough effect; inconclusive means small, poorly fitted or top-dose-only effect; further: potency means the concentration at half of the fitted maximal effect; on the % scale 0 is the no-effect control and ±100 the full control effect; nearly all actives have a fitted effect of over 80% in size
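Compound-treated chaperonin, 25 nM final, turns over 10 uM ATP at 37°C for 30 min following a 10 min preincubation; ADP generated competes with ADP-d2 for Eu-cryptate antibody, lowering FRET.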
PTAP TSG101 blk = blocks PTAP/TSG101 interaction to inhibit HIV-1 budding | Potency, µM (highest dose often 115 µM), for inactives: at the highest dose activity change, negative = inhibition, actives largely listed as inhibitors | Fluorescence polarization, FITC-PTAP peptide / Tsg101 binding | 340,000 tested, under 10 active | Q99816; active means well fitted inhibition curve with a large enough effect in the main read-out, with a control signal flat, not every such curve was filed as active; inconclusive means small, poorly fitted or top-dose-only effect, or effect the other way, or a change in a side signal; inactive means no such curve, though single readings can be large or run the other way; further: potency means the concentration at half of the fitted maximal effect; % of control where 0% means no effect
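Fluorescence anisotropy tracks displacement of a FITC-tagged PTAP peptide (50 nM) from the Tsg101 binding domain (10 uM), following a 20 min room-temperature incubation at pH 7.5.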
The depositor's hits bear a star; ? = inconclusive; . = no result shown; ! = not active in a repeat. Unless noted, the call rests on the fitted dose curve.

SMILES	Rango dissoc inh	Rango-impB inh	DRD3 antagonist	DRD3 agonist	Mm-Cpn inhibitor	PTAP TSG101 blk
COCOc1cccc(CN2CCC(C)(Oc3ccc(C(C)=O)cc3)C2)c1 (stereo unspecified)	.	.	10	-6	.	.
Cc1ccccc1N1CCN(Cc2c(C#N)c3ccccc3n2C)CC1	-5%	-1%	-57*	-18	1%	2%
Cn1c(SCc2nc(-c3ccc(Cl)cc3)no2)nnc1-c1cccs1	0%	-2%	12	-13	-3%	-3%
COc1cccc(OC)c1OCCNCC1CSc2ccccc2O1 (stereo unspecified)	0%	?	-95*	-81	.	-2%
Clc1ccc(SCc2cc(N3CCOCC3)nc(-c3ccccn3)n2)cc1	-8%	3%	-53*	-23	-1%	-5%
O=C(NC(=S)N1CCN(c2ccc([N+](=O)[O-])cc2)CC1)c1ccccc1	-13%	-1%	-21	0	0%	4%
CCN1CCN(c2cc(C)c3cc(NC(=S)NCCCN4CCc5ccccc5C4)ccc3n2)CC1	-9%	-4%	-87*	-20	0%	-1%
CCCCNc1c(-c2ccc(OC)c(Sc3ccc(OC)cc3)c2)nc2cnccn12	?	?	94	62*	-4%	-2%
O=C(CN1CCN(C2CCCCC2)CC1)c1c[nH]c2ccccc12	1%	-6%	-69*	-2	-1%	-2%
O=C(/C=C/c1ccccc1Cl)N1CCC(c2nc3ccccc3o2)CC1	.	.	.	12	.	.
CCCCC1=CC2=C(c3ccco3)C(=O)C(C)(OC(=O)c3ccc(OC)cc3)C(=O)C2=CN1CCOC (stereo unspecified)	-5%	2%	-6	-12	-2%	-4%
CC1CCN(Cc2cc(=O)oc3cc4c(cc23)CCCC4)CC1	-9%	0%	-98*	-18	1%	1%
CCC1Nc2ncnc(N3CCN(c4ccccc4)CC3)c2N(Cc2ccc(C)cc2)C1=O (stereo unspecified)	-17%	-11%	-139*	-61	1%	-3%
O=c1c2ccccc2c(/C=N/n2cnnc2)c(O)n1-c1ccccc1F	?	?	-5	-1	-6%	-25%
Nc1c(S(=O)(=O)c2cccs2)c2nc3ccccc3nc2n1CCc1ccccc1	.	.	.	.	-4%	.
CCN(CC)c1ccc(/C=N/n2c(-c3ccccc3Br)n[nH]c2=S)cc1	-16%	-5%	-71*	-34	-7%	3%
CCC1Nc2ncnc(N3CCN(c4ccccn4)CC3)c2N(Cc2ccc(Cl)cc2)C1=O (stereo unspecified)	-8%	0%	-104*	-54	2%	-1%
O=C(c1ccc2c(c1)OCO2)C1CCCN(C2CCN(CCc3ccccc3)CC2)C1 (stereo unspecified)	1%	-4%	-84*	-26	0%	1%
N#Cc1ccccc1OCCCN1CCC(Cc2ccccc2)CC1	27%	0%	-109*	-4	3%	-1%
Cc1ccc(CN2C(=O)C(CC(C)C)Nc3ncnc(N4CCN(c5ccccc5)CC4)c32)cc1 (stereo unspecified)	-7%	0%	-55*!	-13	0%	0%
CN(C(=O)c1cc2c(=O)n3ccccc3nc2n1C)c1ccccc1	.	.	.	8	.	.
Cc1ccccc1C(=O)Nc1ccc(C(=O)N2CCCC(O)c3cc(Cl)ccc32)c(C)c1 (stereo unspecified)	.	.	.	3	.	.
CN(C)CCCOc1ccc2c(c1)Sc1ccccc1CC2=O	0%	1%	?	-47	-9%	-1%
O=C(O)c1ccccc1-c1ccc(C=c2sc3nc4cc(Br)cnc4n3c2=O)o1	.	.	-55*	-10	.	.
COc1ccc(NC(=O)CNC(=O)c2nn(-c3ccc(OC)c(Cl)c3)c(=O)c3ccccc23)c(OC)c1	5%	2%	82	30*	2%	-3%
SMILES	Rango dissoc inh	Rango-impB inh	DRD3 antagonist	DRD3 agonist	Mm-Cpn inhibitor	PTAP TSG101 blk
CCC(c1nnnn1-c1c(C)cccc1C)N1CCN(c2cccc(C(F)(F)F)n2)CC1 (stereo unspecified)	.	.	-68*	-13	.	.
Cc1ccc(C(C(=O)NCc2ccc(F)cc2)N(Cc2ccco2)C(=O)c2snc(C(N)=O)c2N)o1 (stereo unspecified)	6%	0%	57	15	1%	-5%
Cc1ccc(-n2c(Cc3cccn3C)nnc2SCC(=O)Nc2ccc3c(c2)OCO3)cc1	5%	-5%	50	79*	-3%	-4%
COc1cc(C(=O)Nc2cc(C)c(O)c(-c3nc4cc(Cl)ccc4o3)c2)cc(OC)c1OC	.	.	.	6	.	.
CC1(C)Cc2cccc(C(=O)NC3CCN(Cc4ccccc4)CC3)c2O1	30%	2%	-77*	-10	0%	0%
O=c1nc(-c2ccccc2)c2cc(Br)ccc2[nH]1	-1%	-1%	1	-3	0%	-8%
O=C(CSc1nc2c([nH]c3ccccc32)c(=O)n1-c1cccc(Cl)c1)NCC1CCCO1 (stereo unspecified)	.	.	.	-6	.	.
Nn1c(SCc2ccc(Br)cc2)nnc1-c1ccncc1	-15%	-1%	11	4	-1%	1%
CC(=O)N(/N=C1\Sc2ccccc2C1=O)c1ccccc1C	8.2µM*	?	-4	7	0%	4%
CCC(C)NC(=O)c1ccc(CN2CCc3ccccc3C2)cc1 (stereo unspecified)	18%	-2%	-66*	-18	-2%	-1%
O=C(Nc1ccc2c(c1)OCCO2)C(CCc1ccccc1)N1CCN(C/C=C/c2ccccc2)CC1 (stereo unspecified)	.	.	-109*	-7	.	.
COCCNC(=O)c1cc(OC)c(OC)cc1[N+](=O)[O-]	5%	1%	3	-1	2%	-2%
C=C(C)CCC(C)N1CCC(n2nccc2NC(=O)CCCc2ccccc2)CC1 (stereo unspecified)	14%	-2%	-60*	5	3%	0%
c1ccc2c(c1)ccc1ccccc12	-3%	-1%	-9	0	1%	0%
CN1C(=O)C(O)(C2CCCCCC2=O)c2ccccc21 (stereo unspecified)	5%	-4%	7	9	0%	-3%
